Screening data (PubChem BioAssay)
Abeta yeast res – compounds reversing amyloid beta toxicity in yeast. yeast expressing A-beta42, growth rescue, OD600, 48 h; response scale: 0% DMSO, 100% iron-clioquinol control. Potency, µM (series often up to 46.1 µM), hits mostly activators. hit rate 0.063% among 410,000. AID 1347071; also: nearly all actives have a fitted effect of over 55% in size
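Yeast A-beta toxicity model in growth medium with pinned compounds, 48 h at 30 C; growth read as absorbance at 600 nm. Normalized to FeCl3/clioquinol equimolar mix (positive) and DMSO (negative).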
aSyn yeast inh – rescues yeast growth from alpha-synuclein toxicity; Yeast expressing alpha-synuclein, growth rescue, BacTiter-Glo, 24 h; Potency, µM (series often up to 46.1 µM), without a hit: at the highest dose growth rescue (activation), actives largely listed as activators; hit rate 0.14% among 370,000; also: % of control where 0% means no effect; nearly all actives have a fitted effect of over 65% in size
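Galactose-induced alpha-syn yeast (OD600=0.02, raffinose-pregrown) + pinned cpd, 24 hr, 30 deg C; growth by BacTiter-Glo luminescence. Growth restoration scores as activation.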
Rango complex inh – inhibitors of Rango-importin beta complex formation; Q14974; Rango CFP/YFP FRET sensor + importin beta, 45 min; Potency, µM (doses to about 92.2 µM), without a hit: at the top dose inhibition of complex formation; hit rate 0.031% among 340,000; calls by dose curve;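 also: 0% = DMSO wells and 100% = buffer wells lacking importin beta; nearly all actives have a fitted effect of over 15% in size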
Target sequence (Q14974 whole entry, looked up): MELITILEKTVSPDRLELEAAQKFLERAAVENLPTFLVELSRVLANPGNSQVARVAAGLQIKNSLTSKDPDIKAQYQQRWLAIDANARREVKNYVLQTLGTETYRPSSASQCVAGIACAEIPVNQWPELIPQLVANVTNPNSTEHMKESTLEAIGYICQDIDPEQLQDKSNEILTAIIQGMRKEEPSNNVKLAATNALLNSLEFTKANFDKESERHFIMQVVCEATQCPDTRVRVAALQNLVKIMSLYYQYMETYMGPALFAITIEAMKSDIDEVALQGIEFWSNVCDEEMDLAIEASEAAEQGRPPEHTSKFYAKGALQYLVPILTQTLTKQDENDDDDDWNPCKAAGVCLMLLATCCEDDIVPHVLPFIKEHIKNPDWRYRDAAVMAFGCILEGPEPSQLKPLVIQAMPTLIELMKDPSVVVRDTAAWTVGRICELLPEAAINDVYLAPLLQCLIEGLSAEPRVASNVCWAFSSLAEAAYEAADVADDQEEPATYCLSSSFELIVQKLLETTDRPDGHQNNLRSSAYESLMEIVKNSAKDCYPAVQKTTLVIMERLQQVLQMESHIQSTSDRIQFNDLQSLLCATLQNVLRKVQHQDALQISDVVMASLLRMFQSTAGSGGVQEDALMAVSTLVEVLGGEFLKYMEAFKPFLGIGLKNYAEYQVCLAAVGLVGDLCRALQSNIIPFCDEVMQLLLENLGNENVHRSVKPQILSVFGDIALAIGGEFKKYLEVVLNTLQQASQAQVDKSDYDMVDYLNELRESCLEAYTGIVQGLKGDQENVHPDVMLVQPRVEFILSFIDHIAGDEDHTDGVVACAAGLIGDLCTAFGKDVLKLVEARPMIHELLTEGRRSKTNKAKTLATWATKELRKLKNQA
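FRET biosensor Rango (snurportin 1 IBB between N-terminal EYFP and C-terminal Cerulean), 50 nM in PBS/1 mM DTT/0.02% Tween-20/0.1% BSA, preincubated 5 min RT with compound; 0.125 microM importin beta added, 45 min RT, CFP/YFP FRET ratio read.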
ASM inhibitor – human S-ASM enzyme inhibition; AID 504937; placental ASM, HMU-PC fluorogenic substrate, 60 min; hit rate 0.006% among 340,000; Potency, µM (titrated, usually from 57.5 µM), without a hit: top-dose activity change, negative = inhibition, hits mostly inhibitors; P17405
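Fluorescence read-out (Ex 386 nm, Em 447 nm) after stopping the reaction at pH 10. Enzyme: ASM from human placenta; substrate HMU-PC0, 9 uM final; 60 min, 37 °C. Compound preincubation 10 min, ambient temperature.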
TDP43 rescue – rescues yeast growth from TDP-43 toxicity; TDP-43 expressing yeast growth rescue, BacTiter-Glo, 24 h; Potency, µM (titrated, usually from 46.1 µM), for inactives: at the highest dose growth rescue (activation), hits mostly activators; hit rate 1.8% among 410,000; AID 652104; also: % of control where 0% means no effect; nearly all actives have a fitted effect of over 50% in size
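Growth rescue of TDP-43-toxic yeast measured as ATP luminescence (BacTiter-Glo). Cells grown to mid-log in raffinose, induced in galactose at OD600=0.02, exposed to compound 24 hr at 30 deg C.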
Rango dissoc inh – inhibitors of RanGTP-induced Rango-importin beta complex dissociation. O95149+P62826. Biochemical FRET Rango-importin beta, RanGTP-induced dissociation. Potency, µM (series often up to 46.1 µM), inactives show top-dose activity change, negative = inhibition. hit rate 0.071% among 340,000; calls by dose curve; also: % of control where 0% means no effect; nearly all actives have a fitted effect of over 45% in size
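Compounds preincubate 5 min with complex of recombinant Rango and importin beta in PBS with 1 mM DTT. Ran (0.6 uM) loaded with 2 mM GTP plus 0.2 uM RCC1 starts dissociation; FRET is recorded 45 min later.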
An asterisk follows results filed as active; i = inactive; ? = inconclusive; . = not tested or not shown; [ ] = another dose, or the depositor's remark. Rows were chosen to be rich in hits. Some 2% of all compounds tested hit in one or more screens of this group. Unless noted, calls follow the shape of the dose curve; as a rule, active = well fitted curve in the direction sought with a large enough effect; inconclusive = small, poorly fitted or top-dose-only effect, or another doubt; inactive = no such curve, though single readings can be large; an effect the other way counts as inactive or inconclusive. Potency is read from the fitted curve at half-maximal effect.

SMILES | Abeta yeast res | aSyn yeast inh | Rango complex inh | ASM inhibitor | TDP43 rescue | Rango dissoc inh
Cc1cc(C)c2c(CC(=O)O)coc2c1 | i | 22% | -5% | 1% | 13µM* | 0%
Cc1ccc(Nc2ncnc3c2cnn3-c2ccccc2)c(C)c1 | i | 3% | . | . | 35µM* | .
COc1cc(CNC(=O)c2sc3ncccc3c2-n2cccc2)cc(OC)c1OC | i | . | . | . | 0% | .
Cc1ccc(NC(=O)Cn2c(=O)n(CCCCC(=O)NCCc3ccccc3)c(=O)c3ccccc32)c(C)c1 | i | . | . | . | 14% | .
Cc1csc2nc(-c3cccc(NC(=O)c4ccccc4Cl)c3)cn12 | i | -11% | . | . | 20µM* | .
Cc1cc(C)c(Cn2c3ccccc3c3cnn(CC(=O)NC4CCC(C)CC4)c(=O)c32)c(C)c1 (stereo not given) | i | . | . | . | -3%[9.22 µM] | .
CCn1c(CN2CCOCC2)nc2cc(NC(=O)c3ccccc3[N+](=O)[O-])ccc21 | i | . | . | . | 6% | .
CCOc1ccc(OCC)c(NS(=O)(=O)c2cccc3nsnc23)c1 | i | 1% | 0% | 3% | 13µM* | 4%
Nc1nn(-c2ccccc2)c(N)c1N=Nc1cccc(F)c1 | i | -19% | -2% | -14% | ? | 6%
COc1ccc2nc(Cl)cc(Cl)c2c1 | i | -7% | 1% | 2% | 8% | 0%
CCOC(=O)c1sc2ccccc2c1S(=O)(=O)NCc1ccccc1OC | i | . | . | . | 23% | .
Cc1ccc(-c2onc(C)c2C)cc1S(=O)(=O)NCc1ccco1 | i | . | . | . | ? | .
Fc1ccc(N2N=C(c3cccs3)CC2c2ccccc2)cc1 (stereo not given) | i | ? | ? | i | 4% | 9.2µM*[inhibitor]
c1ccc(Cn2c(-c3cncs3)nc3ccccc32)cc1 | i | -11% | 0% | 0% | 7.9µM* | 5%
O=C(c1ccc(Br)cc1)N1CCC(c2nc3ccccc3s2)CC1 | i | . | . | . | -37% | .
Cc1c(NS(=O)(=O)c2cccs2)cccc1-c1nc2cccnc2s1 | . | ? | -1% | 3% | 22µM* | 3%
CC(=O)Nc1nonc1-c1nnc(SCC(=O)Nc2ccccc2)n1-c1ccccc1 | i | . | . | . | 0%[9.22 µM] | .
O=C(NCCc1ccccc1)c1ccc(CSc2nc3ccncc3n2Cc2ccccc2)cc1 | i | . | . | . | -4% | .
Cc1nc2ccccc2cc1OCc1ccc(Cl)cc1 | i | -17% | 13% | -14% | ? | -8%
O=C(Nc1ccon1)Nc1cccc(Cl)c1Cl | i | 1% | 1% | -4% | 13µM* | 4%
COc1ccc(CC(=O)N2CCN=C2SCc2ccc([N+](=O)[O-])cc2)cc1 | i | -9% | 3% | -4% | 7.9µM* | 3%
CCOC(=O)Cn1c(=O)n(CC2CCCO2)c2nc(-c3ccc(OCC)cc3)nc(C(N)=O)c21 (stereo not given) | i | 4% | . | . | 0% | .
CNc1ccc(/C=C2\C=Cc3ccccc32)cc1Cl | . | -16% | . | . | . | .
O=C(Nc1cccc(Br)c1)c1ccccc1-c1ccccc1 | ? | 0% | ? | -11% | 16µM* | -13%
CC(C)C(c1nnnn1C1CCCC1)N1CCCc2ccccc21 (stereo not given) | i | 3% | -1% | 1% | 16µM* | 5%
Cc1ccc(Nc2ccc([N+](=O)[O-])cn2)cc1Cl | i | 0% | ? | -5% | 0.89µM* | -10%
COCCCNC(=O)CCCn1c(=O)c2cccn2c2ccccc21 | i | . | . | . | 6% | .
C=CCSC(=C(C#N)C#N)c1cc2c([nH]1)CCCC2 | i | 1% | ? | -13% | ? | 16µM*
